For 21 compounds, composite z-score and z-score results are on record in PubChem BioAssay.

The subject of assay [1] is XIP peptide (Xip251-270) binding. In words: small-molecule binders of XIP peptide, primary screen, biochemical, small-molecule microarray, fluorescence 635/667 nm, 0.1 µg/mL protein (AID 1182). To be noted: fluorescent protein binding, 635 nm, higher = more signal, called active from +8 up or from −8 down.
The next assay has as its system XIP peptide (Xip251-270). As to the kind of experiment: small-molecule binders of XIP peptide, primary screen, biochemical, small-molecule microarray, fluorescence 635/667 nm, 0.5 µg/mL protein (AID 1183). The note with it: small-molecule microarray binding, fluorescence 635 nm; higher = more signal.
Assay [2] can be described thus: Plasmodium falciparum growth inhibition, primary screen, strain 3D7, DAPI fluorescence, 100 nL (AID 1184).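 Further: parasites grown inside human red blood cells in medium with human serum.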 To be noted: P. falciparum 3D7 growth, 3 d, higher = more signal.
Assay [3] concerns the target Homeobox protein Hox-A13 (Mus musculus) (UniProt Q62424). In words: inhibitors of HoxA13-DNA binding, primary screen, biochemical, fluorescence polarization, labeled oligonucleotide (AID 1185). To be noted: 15 min, higher = more signal, called active from +8 up or from −8 down. (In general: Polarisation of emitted light reports the rotation of a fluorescent probe.)

Molecules are shown by their SMILES. Active and inactive are the calls of the source.

Sequence of Homeobox protein Hox-A13 (Mus musculus) (Q62424 whole entry, looked up): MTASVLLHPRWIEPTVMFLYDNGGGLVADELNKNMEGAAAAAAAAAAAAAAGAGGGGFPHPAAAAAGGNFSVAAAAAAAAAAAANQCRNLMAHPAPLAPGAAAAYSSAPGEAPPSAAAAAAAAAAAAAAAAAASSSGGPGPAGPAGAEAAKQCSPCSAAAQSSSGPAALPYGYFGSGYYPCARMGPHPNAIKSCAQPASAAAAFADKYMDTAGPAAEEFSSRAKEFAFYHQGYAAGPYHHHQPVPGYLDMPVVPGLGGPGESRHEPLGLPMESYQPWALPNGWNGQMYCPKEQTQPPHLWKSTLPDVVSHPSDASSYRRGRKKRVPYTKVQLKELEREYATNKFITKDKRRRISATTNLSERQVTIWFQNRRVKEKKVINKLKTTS

For `COC(=O)CC1OC1[C@H](C)[C@@H](OC)C(C)C` (some centres undefined), the composite z-score was -0.0835 (inactive) in assay [1] and -0.739 in the assay on XIP peptide (Xip251-270). For the same compound, the z-score is 0.599 in assay [2] and -4.65 (inactive) in assay [3].
For the compound `COc1ccc(O[C@H]2C=C[C@@H](c3ccccc3)O[C@@H]2COC(=O)CCC(C)=NOCC[C@@H]2C=C[C@H](OC(C)=O)[C@@H](COC(C)=O)O2)cc1`, the composite z-score is 0.543 (inactive) in assay [1] and 0.0553 in the assay on XIP peptide (Xip251-270). Moreover, the z-score was -0.703 in assay [2] and -4.08 (inactive) in assay [3].
For `CCN1C(=O)[C@H]2[C@H]3[C@H](O)[C@H](O)CC(=NOC[C@@H](C)[C@H](OCc4ccccc4)C(C)C)[C@@H]3CC[C@H]2C1=O`, in that order: 0.185 (inactive), 0.757, 0.605 and -6.43 (inactive).
For `C#CCCCON=C1C[C@@H](O)[C@@H](O)[C@@H]2[C@@H]3C(=O)N(c4cccc(Oc5ccccc5)c4)C(=O)[C@@H]3CC[C@@H]12`, in that order: -0.0382 (inactive), 0.481, -1.96 and -5.65 (inactive).
For `COC(=O)[C@@H]1CCCN1C(=O)[C@@H](C)CO`, the composite z-score is 0.446 (inactive) in assay [1] and 0.0063 with XIP peptide (Xip251-270). Besides, the z-score in assay [2] is -1.35; in assay [3] it was 1.64 (inactive).
For `O=C1[C@H]2[C@H]3[C@H](O)[C@H](O)CC(=NO[C@@H]4O[C@H](CO)[C@@H](O)[C@H](O)[C@H]4O)[C@H]3CC[C@H]2C(=O)N1Cc1ccccc1`, in that order: -0.175 (inactive), 0.588, -1.19 and -1.28 (inactive).
On to `CCOC(=O)CCN1C(=O)[C@H]2[C@H]3[C@H](O)[C@H](O)CC(=NOCc4ccccc4)[C@@H]3CC[C@H]2C1=O`, for which the composite z-score in assay [1] was 0.204 (inactive); in the assay on XIP peptide (Xip251-270), 0.635. The z-score is 0.226 in assay [2] and -4.34 (inactive) in assay [3].
As to `COc1ccc(O[C@H]2C=C[C@@H](c3ccccc3)O[C@@H]2COC(=O)CCC(C)=NOC(C)CN2CCCCc3nc(C)c(C)cc32)cc1` (some centres undefined), the composite z-score was 0.422 (inactive) in assay [1] and -0.674 in the assay on XIP peptide (Xip251-270). For the same compound, the z-score is -1.34 in assay [2] and -2.19 (inactive) in assay [3].
For `CC(=O)OC[C@H]1O[C@H](C#CCCCc2ccccc2)C=C[C@@H]1OC(C)=O`, in that order: 1.05 (inactive), 0.505, -0.107 and -5.95 (inactive).
For `CC(C)[C@@H](OCc1ccccc1)[C@H](C)C=NOC[C@@H](C)[C@H](OCc1ccccc1)C(C)C`, in that order: 0.468 (inactive), -0.185, 0.128 and 0.24 (inactive).
`C#CCCCON=C1C[C@@H](O)[C@@H](O)[C@@H]2[C@@H]3C(=O)N([C@@H](C)c4ccccc4)C(=O)[C@@H]3CC[C@H]12`: the figures for the composite z-score (in assay [1]; in the assay on XIP peptide (Xip251-270)) were -0.396 (inactive) and 0.164, respectively. For the same compound, the z-score in assay [2] was -1.46; in assay [3] it was -2.2 (inactive).
For the compound `CO[C@@H]1COC(=O)[C@@H]2CCCN2C(=O)[C@@H](C)COC(=O)[C@H](COCc2ccccc2)NC(=O)CC=C[C@H]1C`, the composite z-score is -0.33 (inactive) in assay [1] and 0.0728 with XIP peptide (Xip251-270). The z-score in assay [2] was -0.67; in assay [3] it was -0.767 (inactive).
For `C=CC[C@@H]1C=C[C@H](ON=C(C)CCN2CCc3nc(CC)c(CC)cc3C2)[C@@H](CO)O1`, in that order: 0.0621 (inactive), -0.0738, -0.163 and -5.51 (inactive).
`CO[C@H]1COC(=O)[C@H](C)COC(=O)CC=C[C@@H](C)[C@H](OC)COC(=O)CC=C[C@@H]1C`: the composite z-score in assay [1] was 0.159 (inactive); in the assay on XIP peptide (Xip251-270) it was -0.0452. Besides, the figures for the z-score in assay [2] and in assay [3] were 1.7 and 0.149 (inactive), respectively.
In the case of `C=COC[C@H]1CN2[C@@H](CC[C@@H](C)[C@@H]2c2ccc(Br)cc2)C(=O)O1`, the results for the composite z-score (in assay [1]; in the assay with XIP peptide (Xip251-270)) were 0.299 (inactive) and 0.719, respectively. In addition, the z-score in assay [2] was 0.0315; in assay [3] it was -2.37 (inactive).
Turning to `COc1ccc(COC(=O)NN=C2C[C@@H](O)[C@@H](O)[C@@H]3[C@@H]4C(=O)N(Cc5ccc6c(c5)OCO6)C(=O)[C@@H]4CC[C@@H]23)cc1`, the results for the composite z-score (in assay [1]; with XIP peptide (Xip251-270)) were 0.361 (inactive) and -0.239, respectively. Besides, the values for the z-score in assay [2] and in assay [3] were 0.142 and 0.284 (inactive), respectively.
On the same counts, the results for `COc1ccc(O[C@@H]2[C@H](O)CO[C@H]2C=CC#Cc2ccccc2)cc1` are -0.0908 (inactive), 0.799, -0.456 and -3.09 (inactive).
For `O=C1[C@H]2[C@H]3[C@H](O)[C@H](O)CC(=NO[C@@H]4O[C@H](CO)[C@@H](O)[C@H](O)[C@H]4O)[C@H]3CC[C@H]2C(=O)N1Cc1ccc2c(c1)OCO2`, in that order: -0.0799 (inactive), 0.0812, 0.185 and -0.567 (inactive).
For `CC(C)CON=C1[C@H]2CCn3c(=O)n(-c4ccccc4)c(=O)n3[C@H]2[C@H](O)[C@@H]2O[C@H]12`, in that order: 0.142 (inactive), 0.263, -1.94 and -0.738 (inactive).
With `COC(=O)C1=C(C)N(Cc2ccccc2)[C@]23O[C@](C(=O)OC)(C(=O)N2[C@@H]1c1ccccc1)[C@H]1CCOC(=O)[C@H]13`, the composite z-score in assay [1] is 0.303 (inactive); in the assay with XIP peptide (Xip251-270), -0.202. Moreover, the figures for the z-score in assay [2] and in assay [3] were -0.303 and -4.7 (inactive), respectively.
On the same counts, the results for `CCOC(=O)[C@H](Cc1ccccc1)NC(=O)CCC1CC(OC(=O)NCc2ccc3c(c2)OCO3)CC2(CCCC(COC(=O)NCC(c3ccccc3)c3ccccc3)O2)O1` (some centres undefined) are 0.48 (inactive), 0.308, -0.909 and -3.45 (inactive).
